{"source": "PubChem BioAssay AID624171", "about": "(National Center for Advancing Translational Sciences (NCATS), 2012)", "note": "In all, about 410,000 compounds went through this assay and about 1,200 (0.29%) were called active. About 2% were inconclusive and are not listed. The sample holds actives, similar compounds and a random draw of the others, so the mix is not that of the screen. The call rests on the fitted dose curve; in most records, active means well fitted activation curve with a large enough effect; inconclusive means small, poorly fitted or top-dose-only effect; inactive means flat fitted curve, though single readings scatter. Potency means the concentration at half of the fitted maximal effect."}
{"assay": "qHTS of Nrf2 Activators; further: nearly all actives have a fitted effect of over 65% in size; on activation: % of control where 0% means no effect", "conditions": "AREc32 ARE-luciferase reporter (MCF7-derived line), luminescence, 24 h; series mostly up to 46.1 µM; activation: at the top concentration", "outline": "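Luminescent ARE reporter assay in AREc32_Fluc cells: overnight plating at 37 deg C, 24 hr compound incubation, Steady-Glo added, 30 min RT before reading.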"}
{"smiles": "CCCNC(=O)C1CCC(Cn2c(=O)c3sccc3n(Cc3ccccc3F)c2=O)CC1", "note": "(stereo not drawn)", "activation": "-0.818% (inactive)"}
{"smiles": "O=[N+]([O-])c1cccc(C=NN=Cc2ccccc2O)c1", "Potency": "10 µM (active)"}
{"smiles": "COc1ccc(-c2csc(-c3c(N)c(C(=O)c4ccc(OC)c(OC)c4)n4ccccc34)n2)cc1", "activation": "-0.693% (inactive)"}
{"smiles": "O=C(CN1C(=O)COc2ccccc21)Nc1ccc(F)cc1", "Potency": "12.6 µM (active)"}
{"smiles": "CCOc1ccc(CCNC(=O)c2csc3c2CCCCC3)cc1", "activation": "2.83% (inactive)"}
{"smiles": "O=C(CN1C(=O)COc2ccc(S(=O)(=O)N3CCOCC3)cc21)N1CCN(c2cccc(Cl)c2)CC1", "activation": "-1.02% (inactive)"}
{"smiles": "Cc1cc(NCc2ccco2)n2c(nc3ccccc32)c1C#N", "Potency": "5.01 µM (active)"}
{"smiles": "Cc1ccc(NC(=O)Cn2nnc3sc4c(c3c2=O)CCC(C)C4)cc1", "note": "(stereo not drawn)", "activation": "-0.46% (inactive)"}
{"smiles": "Cc1ccc(Cc2nc3ccccc3nc2SCC(=O)Nc2cccc(C(F)(F)F)c2)cc1", "activation": "0.184% (inactive)"}
{"smiles": "CN(C)c1ccnc2sc(C(=O)c3ccccc3)c(N)c12", "Potency": "10 µM (active)"}
{"smiles": "COC(=O)c1ccc2nc(-c3ccc(F)cc3)c(Cc3ccc(C)cc3)n2c1", "activation": "16.6% (inactive)"}
{"smiles": "O=C(Nc1nnc(S(=O)(=O)N2CCCc3ccccc32)s1)c1cccc(F)c1", "activation": "7.1% (inactive)"}
{"smiles": "CCOC(=O)c1ccc(CSc2nnc3cc(C)c4ccccc4n23)cc1", "activation": "2.48% (inactive)"}
{"smiles": "O=C(Nc1ccc(Cl)cc1)c1ccsn1", "Potency": "11.2 µM (active)"}
{"smiles": "CNc1ccc(-c2nc(-c3ccco3)no2)cc1[N+](=O)[O-]", "Potency": "1.41 µM (active)"}
{"smiles": "Cc1c(Cl)cccc1NC(=O)c1noc2c1CCCC2", "activation": "14.5% (inactive)"}
{"smiles": "CC(OC(=O)CN1C(=O)COc2ccccc21)C(=O)NCc1ccc(F)cc1", "note": "(stereo not drawn)", "activation": "0.0117% (inactive)"}
{"smiles": "CC(=O)c1cccc(NC(=O)c2nc(-c3ccccc3)n(-c3cccc(C)c3)n2)c1", "activation": "4.2% (inactive)"}
{"smiles": "COc1ccc(CCNC(=O)CCCn2c(=O)c3ccccc3n(Cc3ccc(F)cc3Cl)c2=O)cc1OC", "activation": "-0.204% (inactive)"}
{"smiles": "O=C(NCCc1csc(-c2ccc(C(F)(F)F)cc2)n1)C(=O)Nc1ccc(F)c(Cl)c1", "activation": "0.286% (inactive)"}
{"smiles": "Cc1ccc(-c2nnc(SCC(=O)NCc3ccccc3)nc2-c2ccc(C)cc2)cc1", "activation": "5.5% (inactive)"}
{"smiles": "Cc1cccc(S(=O)(=O)c2cn(Cc3ccccc3)c3cc(N4CCOCC4)c(F)cc3c2=O)c1", "activation": "-1.05% (inactive)"}
{"smiles": "Cc1cccc2c(=O)cc(CSc3ccccc3NC(=O)C(C)C)[nH]c12", "activation": "4.34% (inactive)"}
{"smiles": "Cc1ccc(Cc2c(-c3ccco3)nc3ccc(Cl)cn23)cc1", "Potency": "12.6 µM (active)"}
{"smiles": "CCc1ccc(N2C(=O)CN(S(=O)(=O)CC)CC2(C)C(=O)NC2CCCCC2)cc1", "note": "(stereo not drawn)", "activation": "-0.616% (inactive)"}
{"smiles": "CCCCC1S/C(=N/N=C/c2cccs2)NC1=O", "note": "(stereo not drawn)", "activation": "2.71% [at 9.22 µM] (inactive)"}
{"smiles": "CCN1CCN(c2cc(C)c3cc(NC(=O)c4cc(Cl)ccc4OC)ccc3n2)CC1", "activation": "0.689% (inactive)"}
{"smiles": "CCCc1nc2c3ccccc3ccn2c1Cc1ccccc1C(F)(F)F", "activation": "10.7% (inactive)"}
